{"source": "PubChem BioAssay (Tox21)", "note": "A number with no mark means an inactive call. The source made the active and inactive calls. The call rests on the fitted dose curve. On the % scale 0 is the no-effect control and ±100 the full control effect; potency means the concentration at half of the fitted maximal effect."}
{"target": "Gonadotropin-releasing hormone receptor (Homo sapiens) (UniProt P30968)", "sequence (P30968 whole entry, looked up)": "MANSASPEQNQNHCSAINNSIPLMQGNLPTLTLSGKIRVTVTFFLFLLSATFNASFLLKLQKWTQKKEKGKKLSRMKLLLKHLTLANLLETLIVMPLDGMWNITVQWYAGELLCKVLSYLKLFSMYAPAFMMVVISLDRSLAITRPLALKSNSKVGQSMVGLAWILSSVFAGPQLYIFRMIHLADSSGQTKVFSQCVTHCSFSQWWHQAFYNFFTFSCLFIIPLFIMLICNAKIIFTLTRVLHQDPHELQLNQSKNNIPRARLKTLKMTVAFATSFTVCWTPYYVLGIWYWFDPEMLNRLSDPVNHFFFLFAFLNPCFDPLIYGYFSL", "experiment": "Human gonadotropin-releasing hormone receptor (GnRHR) small molecule agonists, calcium flux assay in GnRHR-HEK293 cells (AID 1920063); further: nearly all actives have a fitted effect of over 35% in size", "conditions": "calcium flux fluorescence, agonist mode; series mostly up to 57.6 µM; activity change: at the top concentration", "description": "National Center for Advancing Translational Sciences [NCATS]\nDivision of Preclinical Innovation [DPI]\nU.S. Environmental Protection Agency [EPA]\nNational Institutes of Environmental Health Sciences [NIEHS]\nNational Toxicology Program [NTP]\nU.S. Food and Drug Administration [FDA]\nGonadotropin-releasing hormone receptor (GnRHR) is a G-protein-coupled receptor (GPCR) and acts (through phospholipase C) to increase intracellular inositol trisphosphate and then release intracellular calcium stores. Cell-based GnRHR-Hek293 calcium influx assay is using HEK293 cells that have been genetically engineered to express the human GnRHR, which activity can be measured by calcium signaling. A compound/drug can activate (agonist) GnRHR that can be monitored by levels of intracellular calcium.\nGnRHR-HEK293 cells developed by Codex Corp contain human GnRHR reporter gene, which was stably integrated into HEK 293 cells. The compound activation can be detected by fluorescence intensity via calcium flux assay. This cell line has been used to screen the Tox21 10K compound library to identify GnRHR agonists.\nGnRHR-Hek293 cells were dispensed at 1500cells/4uL/well in 1536-well black wall/clear bottom plates using a multidrop dispenser. After the assay plates were incubated at a 37 C/5% CO2 incubator for 18 hours, 4 uL of Calcium Dye Solution was added to each well. The plates were incubated at 37 C for 1 hour. For agonist mode, 23 nL of compounds dissolved in DMSO, positive controls or DMSO only was transferred to the assay plate by a pin tool station. The fluorescence intensity in the plates was measured using FDSS 7000EX kinetic plate reader with a filter set of Ex/Em=480/540 for 3 min at 1 sec intervals. Each test compound was measured at 15 concentrations and in triplicates."}
{"compound": "Cc1cccc(C)c1NC(=O)CN1CCN(CCCC(c2ccc(F)cc2)c2ccc(F)cc2)CC1", "activity change": "4.5% [at 26.4 µM, stronger effect = higher value]"}
{"compound": "CCCCCCCCCO", "activity change": "-1.16%"}
{"compound": "CC(=O)c1ccc[nH]1", "activity change": "-1.27%"}
{"compound": "O=C[C@@H](O)[C@H](O)[C@H](O)CO", "activity change": "-1%"}
{"compound": "Nc1ccc(C(=O)Nc2ccccc2N)cc1", "activity change": "-0.113% [at 26.4 µM, stronger effect = higher value]"}
{"compound": "CCN(C(=O)N(CC)c1ccccc1)c1ccccc1", "activity change": "4.92%"}
{"compound": "CCN(CC)CCNC(=O)COc1ccc(OC)cc1", "activity change": "0.442% [at 26.4 µM, stronger effect = higher value]"}
{"compound": "CCC(C)c1cc(C(C)(C)C)c(O)c(C(C)(C)C)c1", "note": "(stereo not given)", "activity change": "1.28%"}
{"compound": "Cc1ccc(-c2ncc(Cl)cc2-c2ccc(S(C)(=O)=O)cc2)cn1", "activity change": "2.49% [at 26.4 µM, stronger effect = higher value]"}
{"compound": "CCCCOCC(C)OCC(C)O", "note": "(stereo not given)", "activity change": "1.04%"}
{"compound": "C/C(=C\\c1ccc(C(=O)O)cc1)c1ccc2c(c1)C(C)(C)CCC2(C)C", "activity change": "0.0426% [at 26.4 µM, stronger effect = higher value]"}
{"compound": "c1ccc(Cc2ccccc2)cc1", "activity change": "3.12%"}
{"compound": "COc1cc(S(=O)(=O)Nc2ccccc2)c(OC)cc1N", "activity change": "-0.808%"}
{"compound": "C1CCC2=NCCCN2CC1", "activity change": "0.119%"}
{"compound": "C[C@@H](Oc1ccc(CNC(=O)c2cccnc2Oc2ccc3c(c2)OCO3)c(F)c1)C(=O)O", "activity change": "-0.0711%"}
{"compound": "Cc1c(C)c2c(c(C)c1OC(=O)c1cccnc1)CC[C@@](C)(CCC[C@H](C)CCC[C@H](C)CCCC(C)C)O2", "activity change": "1.41% [at 26.4 µM, stronger effect = higher value]"}
{"compound": "CCN(CC)C(=O)c1cc(S(=O)(=O)Cc2ccccc2)c(N2CCC(c3ccccc3)CC2)cc1N(CC)CCN(C)C", "activity change": "4.36% [at 26.4 µM, stronger effect = higher value]"}
{"compound": "CCOc1ccc2nc(N)sc2c1", "activity change": "3.16%"}
{"compound": "C[C@H]1C[C@H]2[C@@H]3CCC4=CC(=O)C=C[C@]4(C)[C@@]3(Cl)[C@@H](O)C[C@]2(C)[C@@]1(O)C(=O)CO", "activity change": "1.92% [at 26.4 µM, stronger effect = higher value]"}
{"compound": "C[C@H]1[C@H](NC(=O)/C(=N/OC(C)(C)C(=O)O)c2csc(N)n2)C(=O)N1S(=O)(=O)O", "note": "(stereo in doubt)", "activity change": "-0.539% [at 26.4 µM, stronger effect = higher value]"}
{"compound": "O=C1CN(/N=C/c2ccc([N+](=O)[O-])o2)C(=O)N1", "Potency": "inactive"}
{"compound": "Cc1ccccn1", "activity change": "0.478%"}
{"compound": "CCCCCCCCNC", "activity change": "-0.328%"}
{"compound": "CCCCCCOc1ccc(O)cc1", "activity change": "6.62%"}
{"compound": "COc1c2occc2cc2ccc(=O)oc12", "Potency": "inactive"}
{"compound": "CC(=O)Nc1ccc(S(=O)(=O)Cl)cc1", "activity change": "0.249%"}
{"compound": "COC(=O)NCCC[Si](OC)(OC)OC", "activity change": "-0.353%"}
{"compound": "N=C(N)N", "activity change": "1% [at 26.4 µM, stronger effect = higher value]"}
{"compound": "NNC(=O)OCc1ccccc1", "activity change": "-0.0025%"}
{"compound": "O=C(N[C@@H](c1ccccc1)[C@@H]1CCCCN1)c1cccc(C(F)(F)F)c1Cl", "Potency": "38.9 µM (active)"}
{"compound": "O=C(Cl)c1ccc(F)c(Cl)c1", "activity change": "-0.0032%"}
{"compound": "NC(N)=NCCC[C@H](N)C(=O)O", "activity change": "0.97% [at 5.22 µM, stronger effect = higher value]"}
{"compound": "C[C@H]1[C@@H](c2ccccc2)NC(=O)N1C", "activity change": "1.74%"}
{"compound": "O=C(O)C1(C(=O)Nc2ccc(Cl)cc2Cl)CC1", "activity change": "2.11%"}
{"compound": "CC(=O)SCc1ccco1", "activity change": "-0.0873%"}
{"compound": "OCCCCCO", "activity change": "1.57%"}
{"compound": "CC(=O)CCC1=C(C)CCCC1(C)C", "activity change": "4.85%"}
{"compound": "CC(C)c1nc(CN(C)C(=O)N[C@H](C(=O)N[C@@H](Cc2ccccc2)C[C@H](O)[C@H](Cc2ccccc2)NC(=O)OCc2cncs2)C(C)C)cs1", "activity change": "0.369% [at 26.4 µM, stronger effect = higher value]"}
{"compound": "CCC1=C[C@@H]2CN(C1)Cc1c([nH]c3ccccc13)[C@@](C(=O)OC)(c1cc3c(cc1OC)N(C)[C@H]1[C@@](O)(C(=O)OC)[C@H](OC(C)=O)[C@]4(CC)C=CCN5CC[C@]31[C@@H]54)C2", "activity change": "-0.228% [at 26.4 µM, stronger effect = higher value]"}
{"compound": "CCN1CCN(C(=O)N[C@@H](C(=O)N[C@@H]2C(=O)N3C(C(=O)O)=C(CSc4nnnn4C)CS[C@H]23)c2ccc(O)cc2)C(=O)C1=O", "activity change": "-0.519% [at 26.4 µM, stronger effect = higher value]"}
